According to PubChem BioAssay (NCATS):
Inconclusive results are not listed. Unmarked numbers belong to inactive results. Activity calls are given as the source filed them. Calls follow the shape of the full dose curve.

target: Thyroid hormone receptor beta (Homo sapiens) (UniProt P10828); experiment: qHTS assay for small molecule agonists of thyroid hormone receptor beta signaling (AID 588545); conditions: TR-UAS-bla GripTite HEK 293, beta-lactamase ratio, agonist mode, 18 h, percent of T3 response, DMSO as zero; series mostly up to 76.7 µM; activation: at the top concentration
Sequence (P10828 whole entry, looked up): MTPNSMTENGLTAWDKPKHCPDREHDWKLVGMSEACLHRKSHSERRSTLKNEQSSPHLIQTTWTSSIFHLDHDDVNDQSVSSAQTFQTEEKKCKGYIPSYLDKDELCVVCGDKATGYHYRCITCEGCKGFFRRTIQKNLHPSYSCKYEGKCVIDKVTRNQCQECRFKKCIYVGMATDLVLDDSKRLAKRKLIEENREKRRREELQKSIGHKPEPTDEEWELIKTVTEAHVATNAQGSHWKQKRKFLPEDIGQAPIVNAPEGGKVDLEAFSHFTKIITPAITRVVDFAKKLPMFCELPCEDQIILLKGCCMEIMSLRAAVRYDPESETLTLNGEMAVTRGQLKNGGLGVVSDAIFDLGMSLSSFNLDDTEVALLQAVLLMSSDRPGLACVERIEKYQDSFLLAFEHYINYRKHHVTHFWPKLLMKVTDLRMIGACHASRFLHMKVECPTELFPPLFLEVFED
Excerpt: NIH Chemical Genomics Center [NCGC]
U.S. Environmental Protection Agency [EPA]
National Institutes of Environmental Health Sciences [NIEHS]
National Toxicology Program [NTP]
Thyroid hormone receptor (TR) belongs to nuclear hormone receptor superfamily. There are two subtypes for TR: TR-alpha and TR-beta. TR-beta plays a major role in regulating plasma cholesterol levels and it mediates the biological activities of thyroid hormone. Screening environmental chemicals on TR-beta signaling will provide important information for the mechanism of compound action.
NCGC Assay Protocol Summary
Using a beta-lactamase reporter-gene under control of the TR response element, a cell-based assay [GeneBLAzer TR-UAS-bla-GripTite assay developed by Invitrogen] was used to measure TR-beta signaling in agonist mode. TR-UAS-bla-GripTite HEK 293 cells were used with assay medium containing 2% charcoal/dextran FBS, 0.1 mM NEAA and 1 mM sodium pyruvate. The assay was performed in clear bottom black Greiner 1536-well plates. T3 was used as a positive control in the screen. Library compounds were measured for their ability to stimulate the reporter gene activity. Compounds were screened in a titration series in 1536-well format. The fluorescence intensity (405 nm excitation, 460/530 nm emission) was measured using an EnVision plate reader. Data was normalized relative to T3 control (10 nM, 100%), and DMSO only wells (basal, 0%). Concentration-response titration points for each compound were fitted to the Hill equation yielding concentrations of half-maximal stimulation (EC50) and maximal response (efficacy) values.
qHTS protocol for TR-beta beta-lactamase assay in agonist mode
[Step] [Parameter] [Value] [Description]
1. Reagent; 6 uL; 2500 cells/well
2. Incubation; 37 C for 4 hrs
- Dose response; start 3.8 uM, 1:3 dilutions, duplicates in first column
- Two columns of each 10 and 0.4 nM (finals) concentrations.
5. Incubation; 37 C for 18 hrs
6. Detection reagent; 1 uL of CCF4-dye
7. Incubation; RT for 2 hrs
8. Detection; Fluorescence; Envision plate reader

Structure (SMILES) | outcome | activation
CCCCOC(=O)c1ccccc1C(=O)OCCCC | inactive | –
COP(=S)(OC)Oc1ccc([N+](=O)[O-])cc1 | inactive | –
CCOP(=S)(OCC)Oc1ccc([N+](=O)[O-])cc1 | – | 8.23%
O=C=NC1CCCCC1 | – | -6.89%
C=C(C)C(=O)OCC1CO1 (stereo not given) | – | -11.4%
CCCCCCCC(=O)Cl | – | -22.9%
COc1nc(NC(C)C)nc(NC(C)C)n1 | – | -4.44%
CC(C)OC(=O)Nc1cccc(Cl)c1 | – | 6.06%
COP(N)(=O)SC (stereo not given) | inactive | –
COc1ccc(N)cc1 | inactive | –
CCOP(=S)(OCC)SCSC(C)(C)C | inactive | –
CC(C)N1C(=O)c2ccccc2NS1(=O)=O | – | 4.7%
Cc1ccc2ccccc2c1 | – | -7.18%
S=C=Nc1cccc2ccccc12 | – | -15.8%
CCC(=O)Nc1ccc(Cl)c(Cl)c1 | – | -4.76%
ClC(Cl)=C(Cl)Cl | inactive | –
Nc1ccc(Br)cc1 | – | -3.88%
ClC1=C(Cl)C2(Cl)C3C(Cl)C=CC3C1(Cl)C2(Cl)Cl (stereo not given) | – | -25.8%
O=NN(c1ccccc1)c1ccccc1 | inactive | –
ClC(Cl)(Cl)c1ccccc1 | inactive | –

Structure (SMILES) | outcome | activation
O=NN(CCO)CCO | – | -25.4%
Clc1ccc2ccccc2c1 | – | -17.3%
CCCC(=O)Cl | – | -4.42%
ClC1=C(Cl)C2(Cl)C3C4C=CC(C4)C3C1(Cl)C2(Cl)Cl (stereo not given) | – | -7.26%
C=CC(=C)C | – | -3.45%
CCCCSP(=O)(SCCCC)SCCCC | – | 7.11%
ClCBr | – | -16%
c1ccc2c(c1)CCCC2 | – | -19.7%
CCN(CC)c1ccccc1 | – | -1.31%
CNC(=O)Oc1ccccc1OC(C)C | – | -13.9%
CC(COc1ccc(Oc2ccccc2)cc1)Oc1ccccn1 (stereo not given) | inactive | –
CC(C)(OO)c1ccccc1 | inactive | –
CCOCN(C(=O)CCl)c1c(C)cccc1CC | inactive | –
Nc1ccccc1Cl | – | -0.484%
CCSC(=O)Cl | – | -16.7%
c1ccc(N=Nc2ccccc2)cc1 | inactive | –
O=[N+]([O-])c1ccc(Cl)c(Cl)c1 | – | -15%
Clc1nc(Cl)nc(Cl)n1 | – | -1.13%
COC1=CC(=O)OC(CCc2ccccc2)C1 (stereo not given) | – | -30%
CNC(=O)CSP(=S)(OC)OC | inactive | –
